Data on 40 compounds can be found in PubChem BioAssay (NCI).

Compounds without any hit were thinned out: in the full panel of roughly 83,000, 20% have a hit.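 96-well plates, one dose, 48 hours. Percent growth reported; active if below 10.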 Calls of active or inactive are those of the source.

This test relates to HL-60(TB) leukemia. Briefly: NCI-60 one-dose screen, 48 h (100 = growth as untreated, 0 = no growth, -100 = all killed). The conditions noted are these: 10 µM unless noted.
Consider `Cc1nc2cc(Nc3nc(N4CCCCC4)nc(N4CCOCC4)n3)ccc2n1Cc1ccccc1`, for which the growth was 75% (inactive).
Regarding `COc1cccc(NC(=O)c2sc3nc(C)c(C(O)c4ccccc4)cc3c2N)c1` (stereo not given), the growth is -52% (active).
Consider `CCOC(=O)c1nn(CC(O)c2ccccc2)c(NC(=O)Nc2cccc(F)c2)c1C` (stereo not given), for which the growth was 108% (inactive).
Take `O=C(O)c1ccc2nc(-c3ccc(OCCCCCOc4ccc(-c5nc6ccc(C(=O)O)cc6[nH]5)cc4)cc3)[nH]c2c1`: the growth is 108% (inactive).
Consider `CCOC(=O)/C(=C\c1ccc2ccccc2c1)P(=O)(OCC)OCC`, for which the growth was 8.83% (active).
For the compound `CC(=O)O[C@H]1CC[C@@]2(C)C(=CC[C@@H]3[C@@H]2CC[C@]2(C)C(c4cccnc4)=CC[C@@H]32)C1`, the growth is 4.36% (active).
As to `COc1cc(C(=O)N2CCN(c3cc4c(cc3F)c(=O)c(C(=O)NO)cn4C3CC3)CC2)cc(OC)c1OC`, the growth was 101% (inactive).
As to `COC(=O)c1ccc(Cn2cnc3c(N)ncnc32)cc1`, the growth was 67.6% (inactive).
For `CCCCNC(=O)c1ccc2c(c1)nc(-c1ccccc1)n2C1CCCCC1` the value was 115% (inactive).
Consider `CCN(CC)CCCOc1ccc2ncnc(Nc3ccc(Oc4cccc(C(F)(F)F)c4)c(Cl)c3)c2c1`, for which the growth was -45.2% (active).
For the compound `Cc1ccc(-c2ccc(Nc3ccccc3)nn2)cc1S(N)(=O)=O`, the growth is 86.7% (inactive).
For `FC(F)(F)c1cc(-c2nnc3n2N=C(N2CCCC2)CS3)cc(C(F)(F)F)c1`, the growth was 113% (inactive).
Regarding `COc1ccc(/C=C(\c2cc(OC)c(OC)c(OC)c2)c2nnc(-c3cccs3)o2)cc1`, the growth is 92% (inactive).
For `COc1cccc(/C=C2\COc3ccc(O)c(O)c3C2=O)c1OC` the value was -24.4% (active); for `Cc1ccc(NC(=O)c2sc3nc4c(cc3c2N)C(=O)CCC4)cc1Cl`, 106% (inactive); for `COC(/C=C/c1ccc([N+](=O)[O-])cc1)OC`, 42% (inactive).
As for `NCCCNc1nc2ccccc2c2c(=O)c3cc(F)cc(F)c3sc12`, the figure is 61.2% (inactive); as for `CC1=NN(c2ccc(S(=O)(=O)O)cc2Cl)C(=O)C1`, 143% (inactive).
Take `COc1cc(-c2nc3ccccc3o2)cc(CN2CCCCC2)c1O`: the growth is 11.9% (inactive).
For the compound `CCCCn1cnc2c(SCc3ccc([N+](=O)[O-])cc3)nc(N)nc21`, the growth was -42.6% (active).
For `C[C@@H](C[C@H](CCO)c1ccccc1)c1ccc2ccccc2c1`, the growth was -38.5% (active).
For `CC1(C)CC(=O)c2c(ccc(C(=O)C[C@H](N)CO)c2N)O1` the value was 44.8% (inactive); for `O=C(CN(C1CCCCC1)C1CCCCC1)Nc1ccc(S(=O)(=O)c2ccc(NC(=O)CN(C3CCCCC3)C3CCCCC3)cc2)cc1`, -39.3% (active); for `O=C1/C(=C\c2cn(Cc3ccccc3)c3ccc(Br)cc23)c2ccccc2N1c1c(Cl)cccc1Cl`, 97% (inactive).
Consider `Nc1nc2ncc(CNc3ccc(C(=O)N[C@@H](CCc4nn[nH]n4)C(=O)O)cc3)nc2c(=O)[nH]1`, for which the growth was 109% (inactive).
Consider `Nc1n[nH]c(=S)n1-c1ccc(Cl)cc1`, for which the growth was 82.6% (inactive).
As to `CN1CCN(c2ccc(Nc3ncc(C(N)=O)c(NCCCNC(=O)C4CCC4)n3)cc2)CC1`, the growth is -36.3% (active).
Turning to `O=S(=O)(Nc1cccc2cc(OS(=O)(=O)c3ccccc3)ccc12)c1ccccc1`, the growth is 41.4% (inactive).
With `COc1ccc(-n2c(=O)c3ccccc3n(Cc3ccc(C(=O)NO)cc3)c2=O)cc1`, the growth was -4.17% (active).
With `CCOC(=O)c1c(C)nc2ccccc2c1/C=C/c1ccc(OC)cc1`, the growth was 83.3% (inactive).
Regarding `CC(=O)C1CCC2C3CC(F)C4=CC(=O)CCC4(C)C3C(O)CC12C` (stereo not given), the growth was 94.2% (inactive).
Take `O=C(NCCN1CCOCC1)OCc1nc2nc(Cl)nc(N3CCOCC3)c2[nH]1`: the growth was -54% (active).
For `CC1=C2[C@@H](CC1)[C@]1(C)O[C@@](C3CC3)(C[C@H]1OC(=O)CO)[C@H]2OC(=O)/C=C/c1ccccc1` the value was 92.6% (inactive); for `CC1(C)CC(=O)c2c(nn(-c3ccc(Br)cc3)c2-c2cn(-c3ccccc3)nc2-c2cccnc2)C1`, 92.1% (inactive).
For the compound `Cc1cc(NS(=O)(=O)c2ccccc2)c(OS(=O)(=O)c2ccccc2)cc1C`, the growth was 105% (inactive).
For `O=C(CSc1nc2sc3c(c2c(=O)n1-c1ccc(Cl)cc1)CCCC3)Nc1nc(-c2cccc(Br)c2)cs1` the value was 101% (inactive); for `O=C1c2c(c(=O)[nH]c3ccccc23)CCN1Cc1ccccc1`, 118% (inactive); for `CC1CC2Oc3ccc(Cl)cc3C(=O)N2O1` (stereo not given), 110% (inactive).
`C=C1C(=O)O[C@H]2[C@H]1CC/C(COC(=O)C(=O)c1c[nH]c3ccccc13)=C\CC[C@@]1(C)O[C@@H]21`: the growth is -46.5% (active).
Take `C=C1C(=O)O[C@H]2[C@H]1CC/C(COC(=O)NCc1ccc(Cn3c(=O)sn(-c4ccc(OC)cc4)c3=O)cc1)=C\CC[C@@]1(C)O[C@@H]21`: the growth was -18% (active).
